We go through 27 compounds from PubChem BioAssay AID540256 (National Center for Advancing Translational Sciences (NCATS), 2011).

Among all 300,000 compounds or so, about 3,700 (1.2%) were called active. A call without a number means that no potency is given here. Not shown: some 20% with an inconclusive outcome. Calls follow the shape of the full dose curve; tested in HEK293 cells. This excerpt belongs to a sample that is enriched for actives.
Potency is read from the fitted curve at half-maximal effect.

The experiment can be described thus: qHTS for Inhibitors of binding or entry into cells for Lassa Virus. Also: nearly all actives have a fitted effect of over 50% in size. Conditions: Lassa virus pseudotype entry inhibition, cell reporter; series mostly up to 37.9 µM. A general note: qHTS replaces the single test concentration by a dilution series.
With `CCOC(=O)CN(Cc1ccc(OC)c(OC)c1)S(=O)(=O)c1ccc(OC)cc1`, the Potency result is “inactive”.
On to `COc1ccccc1NC(=O)Nc1nc(CC(=O)Nc2ccccc2F)cs1`, for which the Potency result is “inactive”.
Regarding `COc1cc(N)c(Cl)cc1C(=O)OCC(=O)c1ccc2c(c1)NC(=O)CO2`, the Potency result was “inactive”.
On to `Cc1cc(Br)ccc1NC(=S)NC1CCCC1`, for which the Potency result is “inactive”.
The same measure for `O=C(Nc1ccccc1)Oc1cccc2cccnc12`: “inactive”; for `COC(=O)C(C)Sc1nc2c(c(=O)n(C)c(=O)n2C)n1Cc1cccc(C)c1` (configuration not stated): “inactive”; for `Cn1c(SCC(=O)N2CCCc3ccccc32)nc2ccccc2c1=O`: 12.6 µM (active).
With `CC(C)(CNC(=O)Cc1ccc(Cl)cc1Cl)N1CCOCC1`, the Potency entry is “inactive”.
The value for `COc1ccc(-c2csc(NC(=O)c3ccc(N4C(=O)CCC4=O)cc3)n2)cc1OC` was “inactive”; that for `CC(C)OC(=O)c1ccc(NCc2cc(O)ccc2O)cc1Cl` was 10 µM (active).
The value for `O=C(Cc1ccccc1Cl)N1CCOCC1` was “inactive”.
As to `Cc1nc(N2CCC(C)CC2)c2c(C)c(C(=O)Nc3cc(F)ccc3C)sc2n1`, the Potency entry was “inactive”.
With `CC(C)c1ccc(NC(=O)c2ccc(Cn3nc(N4CCN(c5ccccc5)CC4)ccc3=O)o2)cc1`, the Potency result is “inactive”.
In the case of `Cc1ccc(N(CC(=O)NC2CCCCC2)C(=O)CCCC(=O)Nc2ccccn2)c(C)c1`, the Potency result was “inactive”.
For the compound `Cc1ccc(S(=O)(=O)N2CCC(C(=O)NCCC3=CCCCC3)CC2)cc1C`, the Potency entry is “inactive”.
The same measure for `O=C(CCCN1C(=O)/C(=C\c2ccccc2)SC1=S)Nc1ccccc1O`: “inactive”; for `Cc1cccc(N=C2NN=C(c3c[nH]c4ccccc34)CS2)c1`: 14.6 µM (active); for `O=C(Nc1ccccc1Cl)/C(Cl)=C(\Cl)S(=O)c1ccccc1` (configuration not stated): 8.91 µM (active).
The value for `Oc1[nH]c2ccccc2c1N=Nc1c(F)c(F)c(F)c(F)c1F` was “inactive”; that for `CCN(C(=O)CSc1cccc[n+]1[O-])c1ccccc1` was “inactive”; that for `CC12C=C(C=Cc3ccc(F)cc3)C(C)(C1)C(c1ccc(F)cc1)CC2=O` (configuration not stated) was “inactive”.
The same measure for `NC(=O)C1(Nc2ccc(-c3ccccc3)cc2)CCCC1`: “inactive”; for `O=C(NCCCN1CCCC1=O)C(=O)NCC1OCCN1S(=O)(=O)c1ccc(Br)cc1` (configuration not stated): “inactive”; for `NC(=O)C1CCN(C(=O)c2cccc(NC(=O)c3nsc4ccccc34)c2)CC1`: “inactive”.
Turning to `CCCCN(CC(=O)Nc1cccc(S(=O)(=O)N2CCCC2)c1)Cc1nc2ccccc2c(=O)[nH]1`, the Potency result was “inactive”.
As to `COc1ccc(NC(=O)c2ccc3nc(C(C)C)oc3c2)cc1OC`, the Potency entry was “inactive”.
In the case of `CCCCCCCCn1c2c(c(=N)c3c1CCC3)CCCC2`, the Potency was 5.62 µM (active).
